Results published in ChEMBL document CHEMBL1961873, “Compounds: GSK PKIS; Assays: Nanosyn kinase panel” (2012).

Legend:
[1] = biological target: 5'-AMP-activated protein kinase catalytic subunit alpha-2 (Homo sapiens) (UniProt P54646); details: at 1 µM
[2] = biological target: T1, NUAK family SNF1-like kinase 1 (Homo sapiens) (UniProt O60285); details: at 0.1 µM
T1 sequence (whole entry): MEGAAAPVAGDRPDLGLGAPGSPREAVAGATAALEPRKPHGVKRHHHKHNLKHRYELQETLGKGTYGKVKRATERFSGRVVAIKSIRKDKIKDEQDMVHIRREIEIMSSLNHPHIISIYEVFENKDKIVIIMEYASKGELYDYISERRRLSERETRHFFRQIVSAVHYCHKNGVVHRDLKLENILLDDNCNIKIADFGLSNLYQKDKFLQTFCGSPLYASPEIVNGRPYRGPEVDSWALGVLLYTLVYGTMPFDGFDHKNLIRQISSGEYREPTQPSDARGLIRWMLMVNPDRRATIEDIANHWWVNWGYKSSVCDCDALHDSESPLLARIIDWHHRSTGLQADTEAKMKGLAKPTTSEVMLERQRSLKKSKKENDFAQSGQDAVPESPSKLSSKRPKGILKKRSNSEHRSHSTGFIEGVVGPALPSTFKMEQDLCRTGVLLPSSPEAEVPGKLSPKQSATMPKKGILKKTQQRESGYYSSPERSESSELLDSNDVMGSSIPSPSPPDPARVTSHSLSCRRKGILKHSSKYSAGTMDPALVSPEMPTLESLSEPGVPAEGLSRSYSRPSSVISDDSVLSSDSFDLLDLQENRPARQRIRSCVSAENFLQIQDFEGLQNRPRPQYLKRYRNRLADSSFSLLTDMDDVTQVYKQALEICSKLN

[3] = biological target: T1, NUAK family SNF1-like kinase 1 (Homo sapiens); details: at 1 µM
[4] = biological target: T2, Serine/threonine-protein kinase BRSK1 (Homo sapiens) (UniProt Q8TDC3); details: at 0.1 µM
T2 sequence (whole entry): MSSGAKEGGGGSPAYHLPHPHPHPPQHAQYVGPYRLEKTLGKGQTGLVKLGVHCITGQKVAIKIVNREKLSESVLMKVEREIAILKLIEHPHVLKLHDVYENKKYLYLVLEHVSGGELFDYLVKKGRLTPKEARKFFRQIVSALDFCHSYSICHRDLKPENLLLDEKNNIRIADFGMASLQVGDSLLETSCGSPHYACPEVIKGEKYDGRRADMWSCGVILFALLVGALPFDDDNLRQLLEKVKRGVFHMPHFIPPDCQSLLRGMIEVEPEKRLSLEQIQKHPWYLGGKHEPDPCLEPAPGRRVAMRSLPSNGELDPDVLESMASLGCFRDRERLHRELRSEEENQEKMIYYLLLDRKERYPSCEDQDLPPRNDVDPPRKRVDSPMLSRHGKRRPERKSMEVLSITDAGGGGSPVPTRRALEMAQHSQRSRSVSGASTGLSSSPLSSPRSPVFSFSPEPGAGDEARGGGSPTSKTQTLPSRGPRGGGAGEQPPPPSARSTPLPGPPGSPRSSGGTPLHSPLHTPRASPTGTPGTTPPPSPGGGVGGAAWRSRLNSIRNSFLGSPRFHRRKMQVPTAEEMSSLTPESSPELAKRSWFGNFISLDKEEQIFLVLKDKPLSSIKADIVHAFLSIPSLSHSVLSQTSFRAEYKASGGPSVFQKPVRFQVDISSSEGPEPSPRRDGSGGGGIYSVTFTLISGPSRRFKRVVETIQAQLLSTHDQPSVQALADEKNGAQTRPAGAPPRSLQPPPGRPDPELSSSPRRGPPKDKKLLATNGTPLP

[5] = biological target: T2, Serine/threonine-protein kinase BRSK1 (Homo sapiens); details: at 1 µM
[6] = biological target: T3, Serine/threonine-protein kinase BRSK2 (Homo sapiens) (UniProt Q8IWQ3); details: at 0.1 µM
T3 sequence (whole entry): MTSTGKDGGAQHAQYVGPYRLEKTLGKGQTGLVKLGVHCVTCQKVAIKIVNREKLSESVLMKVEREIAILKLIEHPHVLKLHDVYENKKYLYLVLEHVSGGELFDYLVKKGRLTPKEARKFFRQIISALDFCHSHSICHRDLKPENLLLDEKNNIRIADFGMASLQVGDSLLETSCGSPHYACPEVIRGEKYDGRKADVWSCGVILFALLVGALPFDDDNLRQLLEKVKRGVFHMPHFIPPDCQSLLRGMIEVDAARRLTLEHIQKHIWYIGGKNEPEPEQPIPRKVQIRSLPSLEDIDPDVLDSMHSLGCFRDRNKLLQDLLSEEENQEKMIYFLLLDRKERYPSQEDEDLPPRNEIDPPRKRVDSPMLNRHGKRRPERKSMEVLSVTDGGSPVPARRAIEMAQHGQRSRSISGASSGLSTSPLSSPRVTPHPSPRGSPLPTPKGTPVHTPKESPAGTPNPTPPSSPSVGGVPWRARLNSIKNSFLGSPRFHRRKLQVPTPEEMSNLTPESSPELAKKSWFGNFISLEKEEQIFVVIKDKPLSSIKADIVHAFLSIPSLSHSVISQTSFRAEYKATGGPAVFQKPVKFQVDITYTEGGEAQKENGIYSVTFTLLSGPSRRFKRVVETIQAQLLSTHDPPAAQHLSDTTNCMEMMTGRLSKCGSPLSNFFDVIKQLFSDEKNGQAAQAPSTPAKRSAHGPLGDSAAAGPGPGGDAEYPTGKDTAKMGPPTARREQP

[7] = biological target: T3, Serine/threonine-protein kinase BRSK2 (Homo sapiens); details: at 1 µM
[8] = biological target: Calcium/calmodulin-dependent protein kinase type 1D (Homo sapiens) (UniProt Q8IU85); details: at 0.1 µM
[9] = biological target: Calcium/calmodulin-dependent protein kinase type 1D (Homo sapiens) (UniProt Q8IU85); details: at 1 µM
[10] = biological target: Calcium/calmodulin-dependent protein kinase type II subunit alpha (Homo sapiens) (UniProt Q9UQM7); details: at 0.1 µM
[11] = biological target: Calcium/calmodulin-dependent protein kinase type II subunit alpha (Homo sapiens) (UniProt Q9UQM7); details: at 1 µM
[12] = biological target: Calcium/calmodulin-dependent protein kinase type II subunit delta (Homo sapiens) (UniProt Q13557); details: at 0.1 µM
[13] = biological target: Calcium/calmodulin-dependent protein kinase type II subunit delta (Homo sapiens) (UniProt Q13557); details: at 1 µM
[14] = biological target: T4, Calcium/calmodulin-dependent protein kinase type IV (Homo sapiens) (UniProt Q16566); details: at 0.1 µM
T4 sequence (whole entry): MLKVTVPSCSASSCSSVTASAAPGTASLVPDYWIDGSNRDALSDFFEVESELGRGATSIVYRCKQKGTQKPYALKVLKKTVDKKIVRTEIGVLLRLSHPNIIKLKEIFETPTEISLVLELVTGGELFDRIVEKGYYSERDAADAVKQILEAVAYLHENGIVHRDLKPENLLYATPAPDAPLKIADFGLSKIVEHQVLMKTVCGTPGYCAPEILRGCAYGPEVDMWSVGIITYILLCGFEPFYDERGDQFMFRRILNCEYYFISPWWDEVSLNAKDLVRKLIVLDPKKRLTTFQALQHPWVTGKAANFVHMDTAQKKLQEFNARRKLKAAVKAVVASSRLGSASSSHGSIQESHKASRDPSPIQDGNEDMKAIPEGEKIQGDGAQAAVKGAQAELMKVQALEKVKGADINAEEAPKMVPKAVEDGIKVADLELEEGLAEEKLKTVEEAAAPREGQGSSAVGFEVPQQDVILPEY

[15] = biological target: T4, Calcium/calmodulin-dependent protein kinase type IV (Homo sapiens); details: at 1 µM
[16] = biological target: T5, Serine/threonine-protein kinase Chk1 (Homo sapiens) (UniProt O14757); details: at 0.1 µM
T5 sequence (whole entry): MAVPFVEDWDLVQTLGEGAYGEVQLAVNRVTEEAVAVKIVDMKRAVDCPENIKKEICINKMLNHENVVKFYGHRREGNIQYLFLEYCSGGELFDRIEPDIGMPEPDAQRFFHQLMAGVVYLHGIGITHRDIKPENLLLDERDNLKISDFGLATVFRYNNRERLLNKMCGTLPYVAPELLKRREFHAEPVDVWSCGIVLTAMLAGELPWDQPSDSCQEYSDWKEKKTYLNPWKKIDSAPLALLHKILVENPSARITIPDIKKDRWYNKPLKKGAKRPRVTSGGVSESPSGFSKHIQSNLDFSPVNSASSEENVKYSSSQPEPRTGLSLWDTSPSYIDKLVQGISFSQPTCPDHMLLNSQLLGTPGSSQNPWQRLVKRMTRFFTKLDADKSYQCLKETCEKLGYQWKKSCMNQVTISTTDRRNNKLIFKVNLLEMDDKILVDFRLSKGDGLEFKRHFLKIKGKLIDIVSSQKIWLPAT

[17] = biological target: T5, Serine/threonine-protein kinase Chk1 (Homo sapiens); details: at 1 µM
[18] = biological target: Serine/threonine-protein kinase Chk2 (Homo sapiens) (UniProt O96017); details: at 0.1 µM
[19] = biological target: Serine/threonine-protein kinase Chk2 (Homo sapiens) (UniProt O96017); details: at 1 µM
[20] = biological target: Death-associated protein kinase 1 (Homo sapiens) (UniProt P53355); details: at 0.1 µM;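 also: reported figure is the mean inhibition of DAPK1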
Death-associated protein kinase 1 (Homo sapiens), sequence (P53355 whole entry, looked up): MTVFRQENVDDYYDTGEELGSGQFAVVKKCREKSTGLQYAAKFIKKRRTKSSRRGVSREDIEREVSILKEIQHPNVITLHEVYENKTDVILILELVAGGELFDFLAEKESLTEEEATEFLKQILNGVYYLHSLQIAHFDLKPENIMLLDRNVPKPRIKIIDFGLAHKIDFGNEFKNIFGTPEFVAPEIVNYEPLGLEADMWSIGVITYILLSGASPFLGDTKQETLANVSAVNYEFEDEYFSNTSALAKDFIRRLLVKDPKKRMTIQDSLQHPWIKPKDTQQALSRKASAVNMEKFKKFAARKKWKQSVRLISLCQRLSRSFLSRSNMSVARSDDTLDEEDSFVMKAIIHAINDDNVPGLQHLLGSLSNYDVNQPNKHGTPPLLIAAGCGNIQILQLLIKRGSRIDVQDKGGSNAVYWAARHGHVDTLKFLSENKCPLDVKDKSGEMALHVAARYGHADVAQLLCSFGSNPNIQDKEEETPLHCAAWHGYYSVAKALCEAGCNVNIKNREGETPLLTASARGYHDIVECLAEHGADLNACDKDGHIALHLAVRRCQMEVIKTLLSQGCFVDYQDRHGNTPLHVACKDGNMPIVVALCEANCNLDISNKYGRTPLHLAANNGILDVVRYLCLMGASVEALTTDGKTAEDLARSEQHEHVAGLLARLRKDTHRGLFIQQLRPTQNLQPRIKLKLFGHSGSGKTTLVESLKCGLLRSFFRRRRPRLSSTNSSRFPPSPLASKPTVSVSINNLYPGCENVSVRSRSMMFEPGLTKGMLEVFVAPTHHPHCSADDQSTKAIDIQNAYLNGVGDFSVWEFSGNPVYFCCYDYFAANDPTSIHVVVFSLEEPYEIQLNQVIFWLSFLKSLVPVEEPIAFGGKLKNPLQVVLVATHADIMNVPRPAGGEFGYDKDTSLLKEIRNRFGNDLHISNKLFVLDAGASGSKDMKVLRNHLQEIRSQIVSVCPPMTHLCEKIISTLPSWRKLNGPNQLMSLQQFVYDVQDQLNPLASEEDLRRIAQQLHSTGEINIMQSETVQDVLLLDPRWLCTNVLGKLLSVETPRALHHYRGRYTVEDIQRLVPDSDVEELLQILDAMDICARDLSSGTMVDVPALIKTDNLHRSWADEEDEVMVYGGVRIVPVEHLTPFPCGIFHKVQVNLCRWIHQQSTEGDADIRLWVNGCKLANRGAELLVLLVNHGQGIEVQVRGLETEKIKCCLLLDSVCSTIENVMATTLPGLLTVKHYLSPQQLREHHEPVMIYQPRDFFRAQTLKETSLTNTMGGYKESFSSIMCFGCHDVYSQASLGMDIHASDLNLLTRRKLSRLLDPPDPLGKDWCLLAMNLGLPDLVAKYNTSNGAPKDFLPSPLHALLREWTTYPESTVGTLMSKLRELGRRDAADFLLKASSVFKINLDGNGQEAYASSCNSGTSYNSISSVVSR

5'-AMP-activated protein kinase catalytic subunit alpha-2 (Homo sapiens), sequence (P54646 whole entry, looked up): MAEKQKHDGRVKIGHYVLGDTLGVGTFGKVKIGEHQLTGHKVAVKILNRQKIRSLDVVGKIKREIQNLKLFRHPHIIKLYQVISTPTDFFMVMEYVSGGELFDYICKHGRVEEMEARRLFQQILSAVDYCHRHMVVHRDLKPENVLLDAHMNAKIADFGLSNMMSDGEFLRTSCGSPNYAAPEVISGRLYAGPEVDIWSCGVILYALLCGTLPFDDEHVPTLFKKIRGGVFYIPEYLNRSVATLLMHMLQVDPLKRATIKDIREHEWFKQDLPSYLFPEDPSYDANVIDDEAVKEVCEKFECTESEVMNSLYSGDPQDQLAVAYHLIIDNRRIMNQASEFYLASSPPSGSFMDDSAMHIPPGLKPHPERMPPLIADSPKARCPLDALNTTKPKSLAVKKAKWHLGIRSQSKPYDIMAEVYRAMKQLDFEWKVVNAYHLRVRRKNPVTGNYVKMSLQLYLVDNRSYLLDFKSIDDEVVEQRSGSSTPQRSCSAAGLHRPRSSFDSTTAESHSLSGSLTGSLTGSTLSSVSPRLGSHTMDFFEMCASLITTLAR
Calcium/calmodulin-dependent protein kinase type II subunit delta (Homo sapiens), sequence (Q13557 whole entry): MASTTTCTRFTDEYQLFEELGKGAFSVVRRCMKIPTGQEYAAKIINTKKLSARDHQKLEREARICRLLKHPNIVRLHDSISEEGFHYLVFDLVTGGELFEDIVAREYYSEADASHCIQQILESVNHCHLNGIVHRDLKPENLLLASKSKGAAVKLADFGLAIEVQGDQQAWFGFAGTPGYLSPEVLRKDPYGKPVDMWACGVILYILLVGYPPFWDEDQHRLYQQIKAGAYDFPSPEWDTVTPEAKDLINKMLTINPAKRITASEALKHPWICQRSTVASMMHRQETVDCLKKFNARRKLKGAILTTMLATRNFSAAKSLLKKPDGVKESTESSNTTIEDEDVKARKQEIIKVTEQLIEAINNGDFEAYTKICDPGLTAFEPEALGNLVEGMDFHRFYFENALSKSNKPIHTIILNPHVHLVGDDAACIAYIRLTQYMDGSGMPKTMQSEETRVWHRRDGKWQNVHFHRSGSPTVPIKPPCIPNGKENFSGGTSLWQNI
Calcium/calmodulin-dependent protein kinase type II subunit alpha (Homo sapiens), sequence (Q9UQM7 whole entry): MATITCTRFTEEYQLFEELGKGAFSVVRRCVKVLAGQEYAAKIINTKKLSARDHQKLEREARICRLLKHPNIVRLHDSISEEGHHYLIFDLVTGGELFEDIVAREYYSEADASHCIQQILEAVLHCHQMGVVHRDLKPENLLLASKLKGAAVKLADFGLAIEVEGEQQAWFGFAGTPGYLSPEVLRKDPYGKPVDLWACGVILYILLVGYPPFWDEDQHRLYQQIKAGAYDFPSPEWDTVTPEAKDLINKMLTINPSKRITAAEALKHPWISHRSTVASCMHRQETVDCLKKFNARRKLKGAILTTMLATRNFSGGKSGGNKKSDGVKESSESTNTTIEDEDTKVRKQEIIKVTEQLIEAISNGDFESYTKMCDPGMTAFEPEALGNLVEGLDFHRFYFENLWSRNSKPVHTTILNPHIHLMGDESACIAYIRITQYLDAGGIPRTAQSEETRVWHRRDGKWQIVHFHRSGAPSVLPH
Calcium/calmodulin-dependent protein kinase type 1D (Homo sapiens), sequence (Q8IU85 whole entry, looked up): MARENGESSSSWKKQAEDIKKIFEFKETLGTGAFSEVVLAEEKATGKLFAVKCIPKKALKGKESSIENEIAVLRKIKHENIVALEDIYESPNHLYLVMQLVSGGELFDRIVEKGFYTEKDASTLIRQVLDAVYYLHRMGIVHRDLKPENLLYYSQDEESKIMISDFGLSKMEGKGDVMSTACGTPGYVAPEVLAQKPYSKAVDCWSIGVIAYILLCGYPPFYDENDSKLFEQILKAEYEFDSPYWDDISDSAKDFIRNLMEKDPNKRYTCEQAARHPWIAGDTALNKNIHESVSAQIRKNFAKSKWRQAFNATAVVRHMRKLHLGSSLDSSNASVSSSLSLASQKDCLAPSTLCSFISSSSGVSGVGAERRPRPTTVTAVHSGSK
Serine/threonine-protein kinase Chk2 (Homo sapiens), sequence (O96017 whole entry): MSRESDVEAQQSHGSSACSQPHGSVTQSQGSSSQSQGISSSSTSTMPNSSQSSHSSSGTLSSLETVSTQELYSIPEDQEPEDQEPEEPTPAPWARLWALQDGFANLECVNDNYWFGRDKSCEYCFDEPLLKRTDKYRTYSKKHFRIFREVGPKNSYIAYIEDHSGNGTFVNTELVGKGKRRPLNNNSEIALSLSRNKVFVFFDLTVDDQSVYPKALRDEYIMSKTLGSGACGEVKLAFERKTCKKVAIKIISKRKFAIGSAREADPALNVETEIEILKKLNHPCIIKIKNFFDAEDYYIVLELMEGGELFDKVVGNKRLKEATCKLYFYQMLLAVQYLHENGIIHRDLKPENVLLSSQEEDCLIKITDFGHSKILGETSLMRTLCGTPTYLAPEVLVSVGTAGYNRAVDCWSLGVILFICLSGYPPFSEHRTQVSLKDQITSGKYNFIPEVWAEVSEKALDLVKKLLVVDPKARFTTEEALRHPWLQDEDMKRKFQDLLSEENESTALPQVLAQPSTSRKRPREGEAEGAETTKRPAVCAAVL

SMILES | inhibition [1] [%] | inhibition [2] [%] | inhibition [3] [%] | inhibition [4] [%] | inhibition [5] [%] | inhibition [6] [%] | inhibition [7] [%] | inhibition [8] [%] | inhibition [9] [%] | inhibition [10] [%] | inhibition [11] [%] | inhibition [12] [%] | inhibition [13] [%] | inhibition [14] [%] | inhibition [15] [%] | inhibition [16] [%] | inhibition [17] [%] | inhibition [18] [%] | inhibition [19] [%] | inhibition [20] [%]
Nc1nc(-c2ccc3c(c2)C(=Cc2cc(Br)c(O)c(Br)c2)C(=O)N3)cs1 | 1.63 | 3.02 | 5.77 | 1.06 | 6.62 | 0.58 | 8.7 | 0.31 | 9 | -5.57 | -3.05 | -2.31 | -1.31 | -0.65 | -2.75 | 3.04 | 1.34 | -2.92 | 0.55 | 0.32
O=C1NC(=O)C(c2cccc(Cl)c2)=C1Nc1ccc(O)c(Cl)c1 | 11 | 8.01 | 48.3 | 2.57 | 12.9 | 2.05 | 19 | 1.1 | 5.88 | 3.72 | 6.43 | 3.12 | 12 | 1.98 | 4.94 | 1.7 | 4.63 | 0.16 | 2.07 | 1.29
COc1cc2c(cc1Nc1nc(N3CCc4ccccc43)c3cc[nH]c3n1)N(C(=O)CN(C)C)CC2 | 3.8 | 4.37 | -4.13 | 2.17 | 0.61 | 0.98 | 1.3 | 0.34 | 2.58 | 3.95 | 4.08 | 3.43 | 2.99 | 2.17 | 3.69 | 0.15 | 3.74 | 1.34 | 7.08 | 2.95
CCn1c(-c2nonc2N)nc2c(N3CCCC3)nccc21 | 0.77 | 4.51 | 0.95 | 1.14 | 1.31 | 1.48 | 3.56 | -0.31 | -0.81 | -1.53 | -3.88 | -2.38 | -0.97 | -0.74 | -0.33 | 2.68 | 0.57 | -2.44 | -2.51 | 0.86
CCn1c(-c2nonc2N)nc2ccncc21 | 4.28 | 1.84 | 4.31 | 1.52 | 2.23 | 1.34 | 0.91 | 1.15 | 1.59 | 3.93 | 6.48 | 2.32 | 4.41 | 0.03 | 1.1 | 1.89 | 0.17 | 1.09 | 1.49 | 1.08
NC(=O)c1ccc(-c2nc(-c3ccccn3)c(-c3ccc4c(c3)OCO4)[nH]2)cc1 | 2.23 | 0.4 | 1.15 | -0.32 | -0.03 | 0.53 | 1.06 | 0.53 | 0.23 | 1.86 | 3.33 | 1.17 | 1.87 | 0.57 | 0.4 | -1.44 | 2.65 | 1.07 | 1.89 | 2.4
